For 92 compounds, inhibition results are on record in PubChem BioAssay AID1903 (Southern Research Specialized Biocontainment Screening …, 2009).

What is called inhibition is the relative decrease from the control value, in per cent.

About 1,200 (0.39%) of roughly 310,000 compounds were called active. How the calls were made is not given here. These entries were drawn from the full list. Potency and affinity values are given separately.

For this test, the target named is Large T antigen (Simian virus 40) (UniProt P03070). Description: SV40 large T antigen inhibitors, biochemical (AID 1903). As to conditions: SV40 large T antigen ATPase/helicase inhibition assay; at 20 µM; active compounds read high.
Chain of Large T antigen (Simian virus 40) (P03070 whole entry, looked up): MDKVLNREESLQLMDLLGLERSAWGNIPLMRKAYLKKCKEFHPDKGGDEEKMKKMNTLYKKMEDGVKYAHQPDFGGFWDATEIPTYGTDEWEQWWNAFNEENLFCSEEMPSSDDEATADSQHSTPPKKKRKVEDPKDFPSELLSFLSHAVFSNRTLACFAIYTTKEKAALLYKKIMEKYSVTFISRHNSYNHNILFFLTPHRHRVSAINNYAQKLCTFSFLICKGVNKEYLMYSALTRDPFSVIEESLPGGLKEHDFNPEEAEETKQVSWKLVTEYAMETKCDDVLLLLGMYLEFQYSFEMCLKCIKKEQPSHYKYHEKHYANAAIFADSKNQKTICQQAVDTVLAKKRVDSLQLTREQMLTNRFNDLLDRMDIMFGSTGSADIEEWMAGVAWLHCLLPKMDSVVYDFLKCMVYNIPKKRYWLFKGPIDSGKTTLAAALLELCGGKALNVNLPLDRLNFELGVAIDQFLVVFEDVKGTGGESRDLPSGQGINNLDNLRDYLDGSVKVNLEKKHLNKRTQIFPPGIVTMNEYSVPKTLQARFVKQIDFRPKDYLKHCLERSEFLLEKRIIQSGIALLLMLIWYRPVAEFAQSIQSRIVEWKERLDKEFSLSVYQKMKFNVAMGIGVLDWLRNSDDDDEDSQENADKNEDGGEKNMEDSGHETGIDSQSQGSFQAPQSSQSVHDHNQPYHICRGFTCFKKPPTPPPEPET
In the case of `CN(Cc1ccco1)S(=O)(=O)c1ccc(CN2C(=O)c3cccnc3C2=O)s1`, the inhibition is 16.5% (inactive).

For `COc1ccc(N2CCC(CNC(=O)Nc3ccc(Cl)cc3)C2)cc1` (configuration not stated), the inhibition was 21.5% (inactive).

For `COc1ccc(N2CCC(CNC(=S)Nc3cccc(OC)c3)C2)cc1` (configuration not stated), the inhibition is 19.4% (inactive).

Consider `CCOc1ccc(NC(=O)NCC2CCN(c3ccc(OC)cc3)C2)cc1` (configuration not stated), for which the inhibition was 22.4% (inactive).

Take `COc1ccc(N2CCC(CNC(=O)Nc3ccc(C)c(C)c3)C2)cc1` (configuration not stated): the inhibition was 9.39% (inactive).

As for `CC(C)CN(C(=O)COC(=O)C1CC1)c1c(N)n(Cc2ccccc2)c(=O)[nH]c1=O`, the inhibition is 17.3% (inactive).

Consider `Cc1c(Cl)cccc1NC(=O)CN1CCC(NC(=O)C2CCCCC2)CC1`, for which the inhibition was 8.83% (inactive).

Take `CC(=Nc1ccccc1)Nc1ccccc1`: the inhibition is 9.53% (inactive).

On to `NC(=Nc1ccccc1)Nc1ccccc1`, for which the inhibition is 15.7% (inactive).

In the case of `COc1cccc(NC(=O)CCC(=O)Nc2cccc(OC)c2)c1`, the inhibition was 11.8% (inactive).

On to `COc1ccc(OCC(=O)Nc2cccc(OC)c2)cc1`, for which the inhibition was 2.29% (inactive).

Consider `NC(=O)C[n+]1cccc(/C=N/O)c1`, for which the inhibition was 2.56% (inactive).

Turning to `c1ccc(-c2nn3c(Cn4cnc5ccccc54)nnc3s2)cc1`, the inhibition is -0.363% (inactive).

For `COc1cccc(/C=C2\SC(=S)N(C(Cc3ccccc3)C(=O)O)C2=O)c1` (configuration not stated), the inhibition is 33.3% (inactive).

With `COc1ccc(/C=C2\SC(=S)N(C(Cc3ccccc3)C(=O)O)C2=O)cc1` (configuration not stated), the inhibition was -3.2% (inactive).

As for `CCOc1ccc(/C=C2\SC(=S)N(C(C(=O)O)c3ccccc3)C2=O)cc1OC` (configuration not stated), the inhibition was 23.8% (inactive).

In the case of `COc1cc(/C=C2\SC(=S)N(C(C(=O)O)c3ccccc3)C2=O)cc(OC)c1OC` (configuration not stated), the inhibition was 27.9% (inactive).

As for `O=C(O)C(c1ccccc1)N1C(=O)/C(=C/c2cccs2)SC1=S` (configuration not stated), the inhibition is 19.8% (inactive).

Regarding `CCOc1ccc(/C=C2/SC(=S)N(C(C(=O)O)c3ccccc3)C2=O)cc1OCC` (configuration not stated), the inhibition is 19% (inactive).

Turning to `Cc1ccc(NS(=O)(=O)c2cc(C(=O)N(C)C)ccc2C)cc1C`, the inhibition was 7.8% (inactive).

Take `CC(=O)Nc1ccc(NC(=O)CCOc2ccccc2C)cc1`: the inhibition was 9.91% (inactive).

Consider `O=C(NCCc1nnc2ccc(N3CCCCCC3)nn12)c1ccccc1F`, for which the inhibition was 10% (inactive).

Consider `COc1ccc(C(=O)NCC(C)(C)CNC(=O)c2ccc(OC)cc2)cc1`, for which the inhibition was 11.7% (inactive).

`CCN(CC)c1ccc(CN(C(=O)c2ccco2)C2CCS(=O)(=O)C2)cc1` (configuration not stated): the inhibition was 21.8% (inactive).

Turning to `COC(=O)C1=C(C(=O)OC)[C@@H]2N(C)c3ccc(OC)cc3[C@@]23C[C@@H](C(=O)OC)N(S(=O)(=O)c2ccc([N+](=O)[O-])cc2)C3=N1`, the inhibition is 1.76% (inactive).

`CCOC(=O)C1=NN(c2ccc(C)cc2)CC1C(=O)OC` (configuration not stated): the inhibition was 7.97% (inactive).

As for `CCOc1cc(C(=O)N[C@@H](C)C(=O)N2CCC3(CC2)NCCc2[nH]cnc23)cc(OCC)c1OCC`, the inhibition was 4.98% (inactive).

Consider `S=C(NCCN1CCOCC1)N/N=C/c1ccccc1`, for which the inhibition is 2.2% (inactive).

Consider `COc1ccc(CNC(=S)N/N=C/c2ccc(OC)c(OC)c2)cc1`, for which the inhibition was 4.58% (inactive).

`COCCCNC(=S)N/N=C/c1ccc(O)cc1`: the inhibition is 46.2% (inactive).

For the compound `CCOc1ccc(CNC(=S)N/N=C/c2ccc(OC)c(OC)c2)cc1`, the inhibition was 9.25% (inactive).

Regarding `COc1cc(/C=N/NC(=S)NCCN2CCOCC2)cc(OC)c1OC`, the inhibition was 12.4% (inactive).

As for `Oc1cccc(/C=N/NC(=S)NCCN2CCOCC2)c1O`, the inhibition is 50.5% (inactive).

As for `COCCCNC(=S)N/N=C/c1ccccc1O`, the inhibition is 12.5% (inactive).

For the compound `COc1cc(/C=N/NC(=S)NCCN2CCOCC2)cc(OC)c1O`, the inhibition was 30.1% (inactive).

Regarding `CC(=O)c1cccc(NC(=S)NC(=O)c2ccccc2Br)c1`, the inhibition was 4.36% (inactive).

For the compound `COCCn1c(-c2ccc(Br)cc2)csc1=Nc1cccnc1`, the inhibition is 8.06% (inactive).

For the compound `O=C(CN1CCN(C(=O)c2ccco2)CC1)Nc1ccc(Cl)c(S(=O)(=O)N2CCOCC2)c1`, the inhibition is 0.58% (inactive).

For the compound `O=C(Nn1cnnc1)C(Sc1ccccc1)c1ccccc1` (configuration not stated), the inhibition was 1.32% (inactive).

Take `O=C(NCCF)[C@H]1C[C@@H]1[C@H](NP(=O)(c1ccccc1)c1ccccc1)c1ccccc1`: the inhibition is 3.51% (inactive).

For `COc1ccc2oc(C(=O)OCC(=O)Nc3ccc(N4CCOCC4)cc3)c(C)c2c1`, the inhibition was 14% (inactive).

`CC(C)CCn1c(CN2CC(C)OC(C)C2)nc2c1c(=O)n(C)c(=O)n2C` (configuration not stated): the inhibition was 4.84% (inactive).

With `CC(C)Oc1ccc(Br)cc1/C=N\NC(N)=S`, the inhibition was 16% (inactive).

Take `CC(C)NC(=O)c1nn2c(C(F)(F)F)cc(-c3ccco3)nc2c1Cl`: the inhibition is 10.7% (inactive).

`Cn1c(=O)n(-c2cccc(Cl)c2)c(=O)n1C`: the inhibition is 10.7% (inactive).

For the compound `Cc1nn(-c2cccc(Cl)c2)nc1C(=O)O`, the inhibition is 6.68% (inactive).

`O=C1Nc2cc(Cl)ccc2Nc2cscc21`: the inhibition was 14.2% (inactive).

Turning to `CCOc1cc(C(C(=O)NCC2CCCO2)N(C(=O)Cn2nnc3ccccc32)c2ccccc2C)ccc1O` (configuration not stated), the inhibition was 9.12% (inactive).

For the compound `Cc1ccc(NC(=O)/C(=C\c2cccs2)NC(=O)c2ccccc2)cc1`, the inhibition is 3% (inactive).

Take `Cc1ccc(NC(=O)/C(=C/c2ccncc2)NC(=O)c2ccccc2)cc1`: the inhibition is 13.5% (inactive).

With `O=C(Nc1ccc(C(=O)O)cc1)/C(=C\c1ccco1)NC(=O)c1ccccc1`, the inhibition was 7.81% (inactive).

Take `O=C(Nc1ccccc1)/C(=C\c1ccncc1)NC(=O)c1ccccc1`: the inhibition was 5.96% (inactive).

Consider `O=C(Nc1ccccc1)/C(=C\c1cccs1)NC(=O)c1ccccc1`, for which the inhibition was 10.4% (inactive).

In the case of `CC(=O)Nc1ccc(NC(=O)/C(=C/c2ccco2)NC(=O)c2ccccc2)cc1`, the inhibition is 14.8% (inactive).

With `COc1cc(CN2CCCC(C(=O)Nc3ccccc3Oc3cccnc3)C2)ccc1F` (configuration not stated), the inhibition was 7.89% (inactive).

`CCOC(=O)c1[nH]c2c(c1-c1ccccc1)C(=O)CC(c1ccc(OCC)cc1)C2` (configuration not stated): the inhibition is -10.4% (inactive).

For `C=CCOc1ccc(CNCc2cccnc2)cc1`, the inhibition is 2.27% (inactive).

For `Cn1c(N2CCN(C(c3ccccc3)c3ccccc3)CC2)nc2ccccc21`, the inhibition is 0.51% (inactive).

For `Cc1cc2nc3c(c(C(F)(F)F)n2n1)CCCC3`, the inhibition is 3.17% (inactive).

On to `COc1ccc(/C=C2\CCc3c2nc2ccccc2c3C(=O)O)cc1OC`, for which the inhibition is 6.95% (inactive).

Consider `COc1cc(/C=C2\CCCc3c2nc2ccccc2c3C(=O)O)cc(OC)c1O`, for which the inhibition is 30.3% (inactive).

`COc1cccc(N2CC(NS(=O)(=O)c3ccc4ccccc4c3)CC2=O)c1` (configuration not stated): the inhibition was 11% (inactive).

As to `Nc1ccccc1SSc1ccccc1N`, the inhibition is 22.8% (inactive).

On to `Cc1ccc(O)c(Sc2cc(C)ccc2O)c1`, for which the inhibition is 5.68% (inactive).

`O=S(=O)(c1ccc(-c2cnc(C3CC3)o2)cc1)N1CCN(c2ccccc2)CC1`: the inhibition is 7.98% (inactive).

Consider `O/N=C1\CCCc2ccc(Cl)cc21`, for which the inhibition was 3.89% (inactive).

Take `Cc1cc(C)n(CCc2nc(-c3cccs3)cs2)n1`: the inhibition was 0.46% (inactive).

Regarding `Cc1cc(C)n(CCc2nc(-c3ccc(C)o3)cs2)n1`, the inhibition is 28.1% (inactive).

In the case of `CC(O)c1nc2cc([N+](=O)[O-])ccc2n1Cc1ccccc1` (configuration not stated), the inhibition was 7.32% (inactive).

On to `O=C(/C=C/c1cccc(Cl)c1)NCc1cccs1`, for which the inhibition was -0.755% (inactive).

Take `COc1ccc(NC(=O)COc2ccc(C)c(C)c2)cc1S(=O)(=O)N1CCCCC1`: the inhibition was 5.04% (inactive).

As to `Cc1cccc(OCCn2ccnc2)c1C`, the inhibition is 12.1% (inactive).

Take `CC(C)Cn1c(=O)c(C(=O)NCc2ccc3c(c2)OCO3)c(O)c2ccccc21`: the inhibition is -14.6% (inactive).

Regarding `CCOC(=O)C1(C)C=C(Nc2ccc(NC(C)=O)cc2)C(=O)N1c1ccc(NC(C)=O)cc1` (configuration not stated), the inhibition is 6.98% (inactive).

For the compound `CCOC(=O)C1(C)C=C(Nc2ccc(C)cc2)C(=O)N1c1ccc(C)cc1` (configuration not stated), the inhibition is 12.1% (inactive).

As to `COc1ccc(C)c2sc(=NC(=O)c3cccc(N4C(=O)CCC4=O)c3)n(C)c12`, the inhibition is 14.4% (inactive).

For the compound `COC(=O)c1c(C(=O)OC)c2ccccn2c1C(=O)c1ccccc1`, the inhibition is 10.4% (inactive).

`Cc1ccc(-c2nc(C=Nc3ccc(O)cc3)c(O)o2)cc1`: the inhibition is 23.6% (inactive).

For the compound `Cc1ccc(N=C(N)N=C(N)N)cc1`, the inhibition is 6.91% (inactive).

On to `O=C1CC(NS(=O)(=O)c2cc(F)ccc2F)CN1c1cccc(F)c1` (configuration not stated), for which the inhibition is 4.86% (inactive).

`CCc1ccc[n+](-c2nc3ccccc3nc2C(=C=[N-])C#N)c1`: the inhibition is 11.3% (inactive).

Consider `CN1CCN(C(=O)c2cccn(Cc3ccc(C(F)(F)F)cc3)c2=O)CC1`, for which the inhibition is 2.45% (inactive).

As to `COc1ccc(OC)c(C2CC(=O)N3CN(c4ccccc4)CSC3=C2C#N)c1` (configuration not stated), the inhibition was 35.4% (inactive).

As to `CCOC(=O)c1ccc(N2CSC3=C(C#N)C(c4cccs4)CC(=O)N3C2)cc1` (configuration not stated), the inhibition was 28.9% (inactive).

In the case of `COc1ccc(OC)c(C2CC(=O)N3CN(c4cccc(Cl)c4)CSC3=C2C#N)c1` (configuration not stated), the inhibition was 21.8% (inactive).

As to `COc1ccc(C2CC(=O)N3CN(Cc4ccco4)CSC3=C2C#N)cc1` (configuration not stated), the inhibition was 36.8% (inactive).

For `COc1ccc(C2CC(=O)N3CN(c4ccc(C)c(Cl)c4)CSC3=C2C#N)cc1` (configuration not stated), the inhibition is 34.4% (inactive).

In the case of `N#CC1=C2SCN(c3ccccc3)CN2C(=O)CC1c1cccs1` (configuration not stated), the inhibition is 25.3% (inactive).

Consider `COc1cccc(C2CC(=O)N3CN(c4cccc(Cl)c4C)CSC3=C2C#N)c1OC` (configuration not stated), for which the inhibition is 25.5% (inactive).

Consider `CCOC(=O)c1ccc(N2CSC3=C(C#N)C(c4ccc(OC)cc4OC)CC(=O)N3C2)cc1` (configuration not stated), for which the inhibition is 31% (inactive).

Regarding `COc1ccc(-c2nn(-c3ccccc3)cc2/C=C/C(=O)O)cc1[N+](=O)[O-]`, the inhibition is 18.4% (inactive).

As for `C#CCOCCOCCOCCNc1nc(N2CCN(C(=O)[C@H]([C@@H](C)CC)n3cc([C@@H](N)CC(C)C)nn3)CC2)nc(N2CCN(C(=O)[C@H]([C@@H](C)CC)n3cc([C@@H](N)CC(C)C)nn3)CC2)n1`, the inhibition is 3.81% (inactive).
